LYPLA1 inh = counter-screen for PME1 inhibitors: inhibitors of human LYPLA1 | O75608 | recombinant LYPLA1, FP-Rh probe fluorescence polarization | inhibition, % at 5.9 µM | actives 0.16% (n = 320,000);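 active means inhibition above the mean of all tested compounds plus 3 SD, set per campaign, cut at about 14% in these data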;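 further: inhibitors block serine hydrolase probe labeling of LYPLA1 so polarization falls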
GSTO1 inh = GSTO1 inhibition, counter-screen for RBBP9 inhibitors. actives 1.1% (n = 300,000). inhibition, % at 5.96 µM. AID 1974. recombinant GSTO1, activity-based probe fluorescence polarization. P78417;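 active means inhibition above the campaign mean inhibition plus 3 SD, cut at about 35% in these data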
Target sequence (P78417 whole entry, looked up): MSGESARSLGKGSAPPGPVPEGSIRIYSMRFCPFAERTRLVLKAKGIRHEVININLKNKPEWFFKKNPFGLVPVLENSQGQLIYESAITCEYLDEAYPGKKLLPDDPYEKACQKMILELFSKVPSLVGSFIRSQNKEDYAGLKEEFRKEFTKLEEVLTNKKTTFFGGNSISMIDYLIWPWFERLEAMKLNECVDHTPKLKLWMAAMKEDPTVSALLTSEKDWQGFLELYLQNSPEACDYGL
LYPLA2 counter = counter-screen for PME1 inhibitors: inhibitors of human LYPLA2 | inhibition, % at 5.9 µM | actives 0.38% (n = 320,000) | O95372 | AID 2177 | recombinant LYPLA2, FP-Rh probe fluorescence polarization;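 active means inhibition above the screen-wide mean plus 3 SD, limit set per campaign, cut at about 26% in these data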
Target sequence (O95372 whole entry, looked up): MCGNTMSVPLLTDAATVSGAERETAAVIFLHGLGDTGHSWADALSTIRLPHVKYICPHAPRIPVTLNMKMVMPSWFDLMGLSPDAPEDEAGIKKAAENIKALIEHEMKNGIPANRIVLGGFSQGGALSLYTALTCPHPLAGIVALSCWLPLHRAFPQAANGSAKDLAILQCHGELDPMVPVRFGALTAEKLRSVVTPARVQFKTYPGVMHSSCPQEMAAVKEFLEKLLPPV
PAD4 inh = PAD4 (human) enzyme inhibition. Q9UM07. recombinant PAD4, RCA probe fluorescence polarization. inhibition, % at 6.36 µM. actives 0.41% (n = 330,000);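 active means percent inhibition above a cutoff equal to the mean of all tested compounds plus 3 SD, cut at about 15% in these data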
PME-1 inh = PME-1 (human) inhibition | Q9Y570 | recombinant PME-1, FP-Rh probe fluorescence polarization | inhibition, % at 5.9 µM | actives 0.53% (n = 320,000) | AID 2130;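 active means inhibition above the campaign mean of all compounds plus 3 SD, cut at about 26% in these data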;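 further: competitive labeling of PME-1 active site by serine hydrolase directed probe; inhibitors block probe labeling so polarization falls and inhibition rises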
Fam108B counter = blocks mouse Fam108B hydrolase in RBBP9 counter-screen; recombinant Fam108B, FP-Rh probe fluorescence polarization; inhibition, % at 9.51 µM; actives 0.33% (n = 300,000); AID 1947;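 active means inhibition above the screen mean inhibition plus 3 SD, computed separately per campaign, cut at about 18% in these data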;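 further: inhibitors lower polarization as less probe binds the enzyme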
Fam108b confirm = Fam108b (mouse) hydrolase inhibition, confirmation assay. AID 1978. actives 44% (n = 930). recombinant Fam108b, FP-Rh probe fluorescence polarization. shares compounds with Fam108B counter. inhibition, % at 9.51 µM;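 active means inhibition above a limit from the primary screen, the mean over all compounds plus 3 SD, cut at about 19% in these data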;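 further: inhibitors free the probe so polarization falls as inhibition rises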
Fam108b inh = inhibits mouse Fam108b in gel-based ABPP. shares compounds with Fam108B counter. recombinant Fam108b, fluorophosphonate probe. inhibition, % at 20 µM. actives 44% (n = 260). AID 588649; in the data active means inhibition above about 40%
Of the large screens only hits and unclear results are named; the others gave an inactive call (follow-up assays come after a bar, where shown). The list is not random: actives were taken first. Their share in the collection is about 1.8%.

CN(Cc1ccccc1)C(=O)c1ccc(NC(=O)C2CCCN(C(=O)OC(C)(C)C)C2)cc1 (stereo unspecified)	none (no result: LYPLA1 inh, GSTO1 inh, LYPLA2 counter, PME-1 inh, Fam108B counter)
Cc1ccc(-c2csc3nc(C(C)C)oc(=O)c23)c(C)c1	Fam108B counter 67 | Fam108b confirm 66 | Fam108b inh 50
COc1ccc(S(=O)(=O)Nc2cccc3c2O[C@H](CN(C)C(=O)NC(C)C)[C@@H](C)CN([C@H](C)CO)C3=O)cc1	none (no result: LYPLA1 inh, GSTO1 inh, LYPLA2 counter, PME-1 inh, Fam108B counter)
Cc1cc(Br)c(NC(=O)Cn2c([N+](=O)[O-])cnc2C)cc1C	none
CCCn1nc([N+](=O)[O-])c(C(C#N)c2nc3ccccc3o2)c(Cl)c1=O (stereo unspecified)	PME-1 inh 27, Fam108B counter 29 | Fam108b confirm inactive
O=C(CCN1C(=O)c2ccccc2S1(=O)=O)Nc1ccc(C(=O)O)cc1	none
CCN1C(=O)N(c2cccc3ccccc23)C(C)=CC1(C)C	none
O=C(C1CCN(S(=O)(=O)Cc2ccccc2)CC1)N1CCN(c2ncccn2)CC1	none
Cc1cc(/C=C(/C#N)c2nc3ccccc3[nH]2)c(C)n1-c1cccc([N+](=O)[O-])c1	Fam108B counter 25 | Fam108b confirm inactive
CCn1c2ccccc2c2cc(NC(=O)c3ccc([N+](=O)[O-])cc3)ccc21	Fam108B counter 25 | Fam108b confirm inactive
O=C(Nc1ccc2nsnc2c1)N1CCCCC1	none
O=C(Nc1ccc(-c2nc3ccccc3o2)cc1)c1ccc(N2CCOCC2)c([N+](=O)[O-])c1	Fam108B counter 20 | Fam108b confirm inactive
Fc1ccc(-n2nnc(-c3cccnc3Cl)n2)cc1	none
O=C(C[C@H]1C(=O)N(CCc2ccccc2)C[C@@H]1Cc1ccccc1)Nc1ccccc1	none
COc1ccc(N2C(=O)N3[C@@H]4c5ccccc5OC[C@@H]4[C@@H](c4ccccc4)[C@@]3(C)C2=O)cc1	none (no result: LYPLA1 inh, GSTO1 inh, LYPLA2 counter, PME-1 inh, Fam108B counter)
Oc1ccc(C=NNc2ccnc3cc(Cl)ccc23)c(O)c1O	none (no result: LYPLA1 inh, GSTO1 inh, LYPLA2 counter, PAD4 inh, PME-1 inh, Fam108B counter) | Fam108b inh 80
Cc1sc2ncnc(N/N=C/c3ccccc3O)c2c1C	Fam108B counter 19 | Fam108b confirm inactive
COc1ccc(OC)c(-c2csc(NC(=O)CSc3ccc(Br)cc3)n2)c1	none
CC(=O)N(C)c1ccc(N=Cc2cc3c(cc2[N+](=O)[O-])OCO3)cc1	none
COc1ccc([C@H]2CC(=O)C=C(c3ccc(Cl)c(C(F)(F)F)c3)C2)cc1OC	none (no result: GSTO1 inh, Fam108B counter)
Oc1oc(-c2ccccc2Br)nc1C=Nc1ccccn1	none (no result: LYPLA1 inh, GSTO1 inh, LYPLA2 counter, PAD4 inh, PME-1 inh, Fam108B counter) | Fam108b inh 90
O=c1[nH]c(-[n+]2ccc3ccccc3c2)c(/C=N/N=C(\[O-])c2ccccc2)s1	Fam108B counter 18 | Fam108b confirm inactive
O=[N+]([O-])c1ccc(S(=O)(=O)NCC(c2cccnc2)N2CCc3ccccc32)cc1 (stereo unspecified)	none
COc1cc(OC)c2cc(C(=O)N/N=C/c3ccccc3O)[nH]c2c1	PME-1 inh 32, Fam108B counter 29 | Fam108b confirm inactive
Cc1cccc(Nc2nc(-c3ccc(O)cc3O)cs2)n1	Fam108B counter 21 | Fam108b confirm inactive
COc1ccc(N=Nc2c(C)[nH]c3ccccc23)cc1	none
O=C1c2ccccc2C(=O)c2c([N+](=O)[O-])ccc(O)c21	PME-1 inh 29, Fam108B counter 31 | Fam108b confirm 36 | Fam108b inh inactive
COc1ccc(OC)c(-c2csc(NC(=O)CSc3ccc([N+](=O)[O-])cc3)n2)c1	Fam108B counter 21 | Fam108b confirm inactive
Cc1ccc(Cc2nnc(SCC(=O)Nc3ccccc3)n(N)c2=O)cc1	none
O=C(O)CSCC(=O)Nc1ccc(Cl)cc1C(F)(F)F	none
CCOc1ccc(-n2c(SCC(=O)NC)nnc2-c2ccco2)cc1	none
COc1ccc(OC)c(/C=N/NC(=O)c2cc3c(OC)c(OC)ccc3[nH]2)c1	PME-1 inh 31, Fam108B counter 19 | Fam108b confirm inactive
COCC(=O)N(Cc1cc2cc(OC)ccc2[nH]c1=O)c1ccc(C)cc1	Fam108B counter 23 | Fam108b confirm inactive
